Activity calls are given as the source filed them. The calls were made as follows: active = hit-call score of the fitted dose curve at least 0.9, where 1 is the maximum; inactive = score below 0.9.
Assay: ATG_M_61_CIS: Attagene CIS-FACTORIAL HepG2 Assay for M61 Transcription Factor (Internal Marker) (AID 2282937)
Conditions: HepG2 Attagene CIS-FACTORIAL M61 internal marker reporter; actives raise or lower the signal
Protocol: ATG_CIS is a cell-based, multiplexed-readout assay that uses HepG2, a human liver cell line, with measurements taken at 24 hours after chemical dosing in a 24-well plate.ATG_M_61_CIS is one of 52 assay component(s) measured or calculated from the ATG_CIS assay. It is designed to make measurements of mRNA induction, a form of inducible reporter, as detected with fluorescence intensity signals by Reverse transcription polymerase chain reaction (RT-PCR) and Capillary electrophoresis technology.Data from the assay component ATG_M_61_CIS was analyzed into 1 assay endpoint. This assay endpoint, ATG_M_61_CIS, was analyzed with bidirectional fitting relative to DMSO as the negative control and baseline of activity. Using a type of inducible reporter, measures of mRNA for gain or loss-of-signal activity can be used to understand the background control at the transcription factor-level as they relate to the gene . Furthermore, this assay endpoint can be referred to as a secondary readout, because this assay has produced multiple assay endpoints where this one serves a background control function. To generalize the intended target to other relatable targets, this assay endpoint is annotated to the background measurement intended target family, where the subfamily is internal marker.
Human liver HepG2 cells are transiently transfected with multiple reporter transcription units (MRTUs) in 6-well plates using FuGene 6 reagent (Roche; 3 ml FuGene/1 mg DNA). The MRTU constructs are regulated by a cis-regulating element (promoter). […] A major difference between the CIS and TRANS system is that in CIS activities of endogenous TFs are measured, whereas the TRANS assay evaluates changes in activities of exogenous, chimeric NR-Gal4 proteins. […] At the end of 24 hour incubation, total RNA was isolated using TriZol reagent (Invitrogen). The isolated RNA is then reverse-transcribed using oligo(dT) primer and Mo-MLV reverse transcriptase (Invitrogen) with DNAse I (Ambion) treatment for 30 min. The one-tenth of the produced cDNA was amplified by PCR using Taq DNA polymerase (Invitrogen) and two reporter sequence-specific primers. The PCR products were fluorescently labeled by primer extension with 6-arboxyfluorescein (6-FAM) 5'-labeled reporter sequence-specific primer (2 min at 95 C, 20 s at 68 C and 10 min at 72 C) and these products were digested with 5U of HpaI (New England Biolabs) for 2h at 37 C. The fragments were purified using Qiaquick PCR columns (Qiagen), analyzed on an ABI 3130xL genetic analyzer (Applied Biosystems) with peak positions identified by using a set of X-rhodamine (ROX)-labeled MapMarker1000 molecular weight standards (BioVentures). The raw capillary electrophoresis data was processed using Attagraph software (Attagene).

Row | Compound | outcome
1 | CC(C)(C)CC(C)(C)c1ccc(OCCOCC[N+](C)(C)Cc2ccccc2)cc1 | inactive
2 | O=C(O)c1cccnc1C(=O)O | inactive
3 | CC(C)(C)C1=CC(=O)C(C(C)(C)C)=CC1=O | inactive
4 | ON=C1CCCCC1 | inactive
5 | CCCC(O)C(O)CO (stereo not given) | inactive
6 | O=C1OC2(c3ccccc31)c1ccc(O)c(Br)c1Oc1c2ccc(O)c1Br | inactive
7 | CN(C)c1ccncc1 | inactive
8 | C[C@@H]1CCN(C(=O)[C@H](CCCN=C(N)N)NS(=O)(=O)c2cccc3c2NC[C@H](C)C3)[C@@H](C(=O)O)C1 | inactive
9 | NC1CCCCC1N (stereo not given) | inactive
10 | Cc1occc(=O)c1OC(=O)C(C)C | inactive
11 | CCCCCCCCCC(=O)OC | inactive
12 | O=[N+]([O-])c1cccc(Cl)c1 | inactive
13 | CC(=O)O[C@H]1C[C@@H]2CC[C@@]1(C)C2(C)C | inactive
14 | CC1(C)COCN1 | inactive
15 | COc1cccc(OC)c1O | inactive
16 | CC(=O)O[C@@H]1C[C@@H]2CC[C@@]1(C)C2(C)C | inactive
17 | c1ccc2cc(Nc3ccc(Nc4ccc5ccccc5c4)cc3)ccc2c1 | inactive
18 | CCCN(CCC)S(=O)(=O)c1ccc(C(=O)O)cc1 | inactive
19 | CCC(C)c1cc([N+](=O)[O-])cc([N+](=O)[O-])c1OC(=O)OC(C)C (stereo not given) | inactive
20 | CCCCSCCCC | inactive

Row | Compound | outcome
21 | CCOC(=O)COC(=O)c1cc(Oc2ccc(C(F)(F)F)cc2Cl)ccc1[N+](=O)[O-] | inactive
22 | Nc1ccc2cc(S(=O)(=O)O)cc(O)c2c1N=Nc1ccccc1C(F)(F)F | inactive
23 | CCCCCC(C=O)=Cc1ccccc1 | inactive
24 | c1ccc2[nH]cnc2c1 | inactive
25 | COc1ccccc1[N+](=O)[O-] | inactive
26 | CC(C)(N=C=O)c1cccc(C(C)(C)N=C=O)c1 | inactive
27 | CCOC(=O)CC(C)O (stereo not given) | inactive
28 | ClC(c1ccccc1)(c1ccccc1)c1ccccc1 | inactive
29 | Oc1ccc2cc(SSc3ccc4cc(O)ccc4c3)ccc2c1 | inactive
30 | Clc1ccc(C(c2ccccc2Cl)C(Cl)Cl)cc1 (stereo not given) | inactive
31 | COC(=O)c1ccc([N+](=O)[O-])cc1 | inactive
32 | CCCCCCOCCOCCO | inactive
33 | C=C(C)C1CC=C(C)C(=O)C1 (stereo not given) | inactive
34 | CC(=O)C(C)O (stereo not given) | inactive
35 | CC/C=C\CCOC(=O)CC | inactive
36 | CC=Cc1ccc(OCC)c(O)c1 | inactive
37 | CCCCC(CC)COC(=O)c1ccc(O)cc1 (stereo not given) | inactive
38 | CCOc1ccc(NC(=O)CC(C)=O)cc1 | inactive
39 | CCCCCCCCCCCCCCCC(=O)OC/C=C(C)/C=C/C=C(C)/C=C/C1=C(C)CCCC1(C)C | inactive
40 | OC[C@H]1O[C@@H]2O[C@H]3[C@H](O)[C@@H](O)[C@@H](O[C@H]4[C@H](O)[C@@H](O)[C@@H](O[C@H]5[C@H](O)[C@@H](O)[C@@H](O[C@H]6[C@H](O)[C@@H](O)[C@@H](O[C@H]7[C@H](O)[C@@H](O)[C@@H](O[C@H]8[C@H](O)[C@@H](O)[C@@H](O[C@H]9[C@H](O)[C@@H](O)[C@@H](O[C@H]1[C@H](O)[C@H]2O)O[C@@H]9CO)O[C@@H]8CO)O[C@@H]7CO)O[C@@H]6CO)O[C@@H]5CO)O[C@@H]4CO)O[C@@H]3CO | inactive

— PubChem BioAssay (EPA / NIEHS)
